Screening data: PubChem BioAssay, National Center for Advancing Translational Sciences (NCATS)
HEK293 viab – cell viability loss counter-screen; HEK-293-SNCA-luc viability, GF-AFC fluorescence, 24 h; AID 1671193; Potency, µM (highest dose often 57.1 µM), hits mostly cytotoxic; hit rate 0.12% among 150,000; also: nearly all actives have a fitted effect of over 30% in size
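HEK-293-SNCA-luc cells (1500/well) plated 24 h, then exposed 24 h to a dilution series; GF-AFC added 30 min at 37C, fluorescence 405/540 nm; normalised to medium-only and DMSO wells, Hill fit.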
KDM5B inh – blocks human KDM5B histone demethylase activity; Q9UGL1; KDM5B demethylase, FDH-coupled NADH fluorescence (FDH is formaldehyde dehydrogenase); Potency, µM (titrated, usually from 57.7 µM), most hits filed as inhibitors; hit rate 2.6% among 220,000; AID 1347165; also: nearly all actives have a fitted effect of over 70% in size
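Compound dilutions met 200 nM (final) KDM5BΔAP for 10 min at room temperature before substrate addition. The substrate mix held 12.5 µM H3K4me3 with cofactors 25 µM α-ketoglutarate and 50 µM Fe²⁺. NADH signal gain over 30 min defined activity.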
SNCA expr inh – reduces expression of the alpha-synuclein gene. Potency, µM (series often up to 57.2 µM), hits mostly inhibitors. hit rate 0.17% among 140,000. HEK-293 SNCA-luciferase knock-in, luminescence, 24 h; also: nearly all actives have a fitted effect of over 45% in size
IP6K1 inh – inhibitors of human IP6K1. hit rate 0.81% among 140,000. IP6K1 kinase, ADP-Glo luminescence, 2 h; stronger effect = lower value. AID 1645851. activity change, % (series mostly up to about 58 µM). Q92551; in the data active = activity change below about -25%
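ADP-Glo luminescence measures ADP made by human IP6K1 during a 2 h RT reaction with ATP/IP6 (mix at 1.3 mM/130 uM); top library doses 57.5 and 19.1 uM final.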
A number is an active result; i = inactive; ? = inconclusive; nt = no result given; ! = not confirmed by another sample. This is a sample that favours compounds with a hit; in the whole collection about 2.8% have one here. Unless noted, calls follow the shape of the dose curve; as a rule, active = well fitted curve in the direction sought with a large enough effect; inconclusive = small, poorly fitted or top-dose-only effect, or another doubt; inactive = no such curve, though single readings can be large; an effect the other way counts as inactive or inconclusive.

SMILES | HEK293 viab | KDM5B inh | SNCA expr inh | IP6K1 inh
CCN1CCN(CCNC(=O)c2nnn3cc(-c4ccccc4)[nH]c(=O)c23)CC1 | i | 28µM | i | i
O=C(CCS(=O)(=O)c1nc(-c2cccs2)cc(C(F)(F)F)n1)Nc1ccc(OC(F)(F)F)cc1 | i | i | i | -58
CCOC(=O)C1CCCN(C(=O)c2ccc3c(c2)sc2nc(-c4ccc(C)cc4C)cn23)C1 (configuration not stated) | i | i | i | i
NCCC(=O)Nc1cc(F)ccc1F | nt | i | nt | nt
Cc1cc(N2CCCN(c3nccc(-c4c(C)nn(C)c4C)n3)CC2)ccn1 | i | 28µM | i | i
O=C(NCCc1ccccc1)[C@@H]1COCC(=O)N1Cc1ccc(F)cc1 | i | i | i | i
COc1ccc(-c2ccc3nnc(CNC(=O)c4cc(Cl)ccc4F)n3n2)cc1 | i | 28µM | i | i
O/N=C(/c1cc(F)c(F)c(F)c1)c1ccc(O)cc1O | nt | i | nt | nt
COc1ccc(-c2nc(S(=O)(=O)c3ccc(C)cc3)c(N3CCCCC3)o2)cc1 | i | ? | i | i
COc1ccnc(-c2nnc3ccc(N4CCc5ccccc5CC4)nn23)c1 | i | 32µM | i | i
Cc1ccc(C2Cn3nnc(-c4noc(-c5cccc(N(C)C)c5)n4)c3CO2)cc1 (configuration not stated) | i | 22µM | i | i
COc1ccccc1-c1cc2c(ccn2C)c(C(=O)NCc2c(C)cc(C)[nH]c2=O)n1 | i | 35µM | i | i
CN1CC(=O)N(C2CCCNC2)Cc2c1ncnc2N1CCc2ccccc2C1 (configuration not stated) | i | 50µM | i | i
c1cnc2nc(C3CCCN3)[nH]c2c1 (configuration not stated) | i | 13µM! | i | i
CC(C)(Oc1nn(CCOc2ccccc2)c2ccccc12)C(=O)NCc1cnccn1 | i | i | i | i
CCN1CCN(C(C(=O)O)c2c[nH]c3cc(NC(=O)c4ccccc4)ccc23)CC1 (configuration not stated) | nt | i | nt | nt
O=C(NCCc1cnc[nH]1)c1ccc(-c2ncc3cnc(-c4cccc(F)c4)cn23)cc1 | i | ? | i | i
COc1ccc(NC(=O)c2c(C)oc3ccn(Cc4cccc(F)c4)c(=O)c23)cc1F | i | i | i | i
CN1CCN(S(=O)(=O)c2cc(Br)cc(C(=O)O)c2)CC1 | i | i | i | i
c1nc2nc(Nc3ccc(N4CCOCC4)cc3)nc(NC3CCCCC3)c2[nH]1 | ? | nt | ? | -41
NC1CCCCN(C(=O)CCc2nc3ccccc3[nH]c2=O)C1 (configuration not stated) | i | ? | i | i
c1cc(-c2nnc([C@H]3CCN(CC4CCCCC4)C3)o2)ccn1 | i | i | i | i
Cc1noc2c(-c3cccnc3NCCN(C)C)cc(-c3ccccc3)nc12 | i | ? | i | i
CCC(=O)N1CCC(Oc2ccc(NC(=O)Cc3ccncc3)cn2)C1 (configuration not stated) | i | i | i | i
CC(Cn1cncn1)NC(=O)c1ccc(S(=O)(=O)NCCO)cc1 (configuration not stated) | i | i | i | i
SMILES | HEK293 viab | KDM5B inh | SNCA expr inh | IP6K1 inh
O=C(NC1CCC(O)CC1)c1ccc(-c2ncc3cnc(-c4cccc(F)c4)cn23)cc1 (configuration not stated) | i | 22µM | i | i
CCCCN(C)C(=O)CSc1nc2ccccc2nc1Cc1ccc(C)cc1 | ? | i | 14µM | i
CC(=O)Nc1cccc(-c2cc3c(ccn3C)c(C(=O)NCc3c(C)cc(C)[nH]c3=O)n2)c1 | i | 14µM | i | i
CCCn1cnc2c1CN(S(=O)(=O)c1cccc(C(F)(F)F)c1)[C@H](C(=O)OC)C2 | i | 31.6µM | i | i
N#Cc1nc(COc2ccc(F)cc2)oc1NCc1ccco1 | nt | i | nt | nt
Cc1nc(NCCN2CCCC(C(N)=O)C2)c2cccnc2n1 (configuration not stated) | i | 25.1µM | i | i
CC(=O)NCCNC(=O)c1ccc(-c2ncc3cnc(-c4cccc(F)c4)cn23)cc1 | i | 28µM | i | i
Cc1noc2c(-c3cccnc3NCCCn3ccnc3)cc(-c3ccccc3)nc12 | i | 35µM | ? | i
O=C(NC1CCCC1)N1CCCN(c2nc3ncccc3o2)CC1 | i | 28.2µM | i | i
CN(C)c1ccc(-c2nnc([C@H]3CCN(C4CCC4)C3)o2)cc1 | i | 28µM | i | i
COC(=O)[C@@H]1Cc2ncn(Cc3ccc(OC)cc3)c2CN1S(=O)(=O)c1cccc2c(N(C)C)cccc12 | i | 17.8µM | i | i
CCc1nc2nccc(-c3ccsc3)n2n1 | i | 25µM | i | i
Cc1cccc(-n2c(=O)c3ccccc3n(Cc3ccccc3C#N)c2=O)c1 | ? | i | i | i
O=C(CCc1nc2ccc(Cl)cc2[nH]1)N1CCc2c(nc3cc(-c4ccccc4)[nH]n3c2=O)C1 | i | 32µM | i | i
Cn1cnc2cc(-c3ccc(N4CCOCC4)cc3)cc(C(=O)NCc3cccnc3)c21 | i | ? | i | i
COc1ccc(NC(=O)c2cc(NC(=O)C3CCC3)cc3nc(C)ccc23)cc1 | i | 25.1µM | i | i
COc1ccc(Cl)cc1-c1ccc2c(c1)C(=O)N1CCN(C(=O)CN)C[C@H]1C(=O)N2 | i | 35.5µM | i | i
Cc1ccc2c(n1)N(C)[C@H](CO)CCN(Cc1ccc(C#N)cc1)C2 | i | ? | i | i
O=C(Nc1cnc(-c2cccc(Cl)c2)nc1)c1ccc(F)cc1Cl | i | i | i | i
CNC(=O)c1cccc(-c2cnc(Nc3ccccc3)c3c2CCO3)c1 | i | 31.6µM | i | i
c1ccc(CCCN2CC[C@H](c3nnc(-c4ccccc4)o3)C2)cc1 | i | 32µM | i | i
CN1CCC(N[C@H]2[C@H](O)[C@H](O)C[C@@H]2c2ccc(N3CCOCC3)nc2)CC1 | i | 32µM | i | i
Cn1c(NCc2ccc(Cl)cc2)nc2c1c(=O)n(Cc1ccc(Cl)cc1)c(=O)n2C | nt | i | nt | nt
Cc1cccc(CC(=O)Nc2cccc(-c3nc4cccnc4s3)c2)c1 | i | ? | i | i
O=C(NC1CCNCC1)c1cc(C2CC2)nc2onc(C3CCCN3)c12 (configuration not stated) | i | 79.4µM | i | i
SMILES | HEK293 viab | KDM5B inh | SNCA expr inh | IP6K1 inh
CCCc1noc(-c2cccn3c(CNC(=O)c4ccc(F)cc4)nnc23)n1 | i | 14µM | i | i
Cc1ccncc1C(=O)N1CC(N(C)Cc2cccnc2)C1 | i | i | i | i
O=C(Nc1ccc(Cl)cc1)c1cc2n(n1)CC(c1ccc3c(c1)OCO3)OC2 (configuration not stated) | i | 28µM | i | i
C#CCNC(=O)c1nc(-c2ccc(Cl)cc2)c2cnccn12 | i | 40µM | i | i
Cc1ccc(NC(=O)N2CC(C)Oc3ccc(Cl)cc32)c(C)c1 (configuration not stated) | nt | i | nt | nt
Cc1ccc(-c2ccc3nnc(CNC(=O)c4cc(F)ccc4Cl)n3n2)cc1 | i | 13µM | i | i
